# Among all 53,000 compounds or so, about 900 (1.7%) showed an effect of 50% or more. What follows is part of a selection rich in strong results, with near analogues and random picks from the rest.
# Tested on: Mycobacterium tuberculosis
# Experiment: Cornell - Phenotypic assay to identify agents that inhibit growth of Mycobacterium tuberculosis
# Assay type: functional
# Parameters: scale not given: direction of the effect not stated beside the values
# Settings: 10 mM as filed; unlikely as a test dose
row,SMILES,Percent Effect [%]
1,Cc1cccc(OCCN2CCC(c3ccnn3CCO)CC2)c1,-13.34
2,CC(=O)N1CCN(C(C)c2nnc(CC(C)C)o2)CC1 (centres undefined),3.173
3,COc1ccccc1Nc1nc2c(C)nn(C)c2c(=O)n1C,-35.16
4,N#Cc1ncn(CCC(=O)Nc2ccccc2F)n1,26.46
5,CS(=O)(=O)c1cnc(N2CCCC2)nc1C1CCN(C(=O)C2CC2)CC1,60.16
6,CCCNC(=O)c1cc(-c2ccn(C(C)C)n2)n2ccccc12,54.8
7,CC(NC(=O)NCc1ccccc1)(C(=O)O)c1ccco1 (centres undefined),-57.05
8,Cc1noc(C(C)Nc2ccc(N3CCOCC3)cc2C)n1 (centres undefined),61.87
9,OC1(CNCCc2csc(-c3cccnc3)n2)CCNC1 (centres undefined),6.154
10,Cn1ncc2c(NCCOc3ccc(F)cc3)nc(C3CCCC3)nc21,105.9
11,Cc1cc(-c2ccccc2)nc(C2CCCN2S(C)(=O)=O)n1 (centres undefined),-11.27
12,CSCC[C@@H]1CN2CCC[C@H]2CN1Cc1cn(C)nc1C,-32.61
13,N#Cc1ccc(C(=O)O)nc1/C=C/c1cccc(Br)c1,10.67
14,CC(C)NC(=O)c1nc(COc2ccc3c(c2)OCO3)no1,22.39
15,CC(=O)N1CCC(c2noc(C3CCC(=O)N3)n2)CC1 (centres undefined),5.586
16,COc1cccc(N2CCC(CNCc3cccc(C#N)c3)C2)c1 (centres undefined),63.04
17,CCCN(CC(F)(F)F)S(=O)(=O)c1cc(C(N)=O)n(C)c1,-26.73
18,CN(C)S(=O)(=O)N1CCCCCC1c1cc(-c2ccc(F)cc2)no1 (centres undefined),73.32
19,CC(=O)Nc1nccn1Cc1ccccc1Cl,15.67
20,Cc1nn(C)cc1S(=O)(=O)N[C@@H]1CCC[C@@H](N2CCCC2)[C@@H]1O,19.92
21,O=C(c1cccc(-n2cnnc2)c1)N1C[C@@H](O)[C@H](N2CCOCC2)C1,40.33
22,O=C(Nc1ccnn1Cc1ccc(Cl)cc1)C1CCS(=O)(=O)C1 (centres undefined),-30.31
23,Cc1[nH]/c(=N\C(=O)c2csc(NC3CC3)n2)sc1C,53.16
24,Cn1cc(-c2c(C#N)c(N)nc3c2CCc2[nH]ccc2-3)cc1C#N,1.934
25,CCOCCC(=O)Nc1cccc(Oc2ccccn2)c1,-2.089

row,SMILES,Percent Effect [%]
1,CCc1ccc(N2CCC(NS(=O)(=O)N(CC)CC)CC2)cc1,14.08
2,Cc1cccc(NC(=O)C2CCc3ccccc3N2)c1.Cl (centres undefined),44.23
3,CCC(=O)N1CCCCC1c1nc(CN(C)C(C)=O)cc(N(C)C)n1 (centres undefined),49.36
4,CN(C)c1nc2n(c(=O)n1)CCN2C(=O)Nc1ccc(Cl)cc1,-48.51
5,CC(C)(O)CN1CCN(C(=O)c2cc3ccccc3c(=O)[nH]2)CC1,11.41
6,COCC1CCN(C(=O)c2cn(Cc3ccccc3C(F)(F)F)nn2)C1 (centres undefined),62.81
7,Cc1cc(-c2cc(N)c(=O)n(CC(=O)NCC3CCCCC3)n2)c(C)o1,-31.85
8,Cc1nn(C(C)C)c2cnn(CC(=O)N3CCSCC3)c12,-7.998
9,CNc1cc(-c2ccc(COCCN)cc2)c2cc[nH]c2n1,26.91
10,CCS(=O)(=O)N1C[C@@H](C(=O)NC(C)C)[C@@]2(Cc3ccccc3C(=O)N2)C1,50.91
11,Cc1cccc(Nc2ccc(C3CCN(Cc4ncc[nH]4)CC3)nc2)n1,12.85
12,Cc1ncc(C(=O)N2CC(C(=O)N3CCOCC3)C2)c(C)n1,-7.514
13,COc1ccc(N2CCN(C(=O)Cn3nc(C)c(Cl)c3C)CC2)cc1,54.85
14,Cc1occc1-c1nc(NC2CCCC2)ncc1-c1ccccn1,85.8
15,CCn1cnnc1C1CCN(C(=O)c2ccc(OC(C)C)nc2)CC1,22.89
16,CC(CNC(=O)c1ccc(C#N)cc1)N1CCc2ccccc21 (centres undefined),20.43
17,Cc1cc(C2CCCN2CCCc2nc3ccccc3o2)on1 (centres undefined),56.86
18,Cc1cc(C)c2cc(CNCc3ccc(C)o3)c3nn(C)c(=O)n3c2c1,-2.639
19,CC(=O)N1CC[C@@H]2O[C@@H](COCC(=O)N3CCCC3)CC[C@@H]21,-45.3
20,Cc1noc(C)c1-c1cccc(C2CN(S(=O)(=O)N(C)C)CCO2)n1 (centres undefined),37.24
21,CCOc1ccccc1CNC(=O)c1cnn(CC)c1C(F)(F)F,4.777
22,O=C(c1cc(C2CC2)[nH]n1)N1CCN(Cc2ccncc2)CC1,8.467
23,Cc1cccc(OCc2ccc(C(=O)N3N=CCC3(O)C(F)(F)F)o2)c1 (centres undefined),29.06
24,Cc1ccc(CN2C[C@H](OCCN(C)C)[C@H]3COC[C@H]32)o1.O=C(O)C(F)(F)F.O=C(O)C(F)(F)F,19.04
25,COCCn1c(CN2CCCO2)cnc1S(=O)(=O)CC1CCCCC1,19.4

row,SMILES,Percent Effect [%]
1,Cc1ccc(NS(=O)(=O)c2cnn(Cc3ccccc3)c2)c(C(=O)O)c1,-25.98
2,COc1cc(-c2cc(NC3CCCC3)nc3[nH]ccc23)nc(N)n1,98.19
3,Cc1cnc(-c2nc(O)c3c(n2)CN(C(=O)C2CCCC2)CC3)cn1,-5.983
4,CSc1cccc(CNC(=O)[C@H]2CNC[C@@H](C(=O)N3CCOCC3)C2)c1,-25.42
5,COc1cccc(Cn2ncnc2CCSC)c1,21.64
6,CC(C)(C)C(=O)Nc1ccc(Oc2ccsc2C(=O)O)cc1,16.22
7,COc1cccc(CCC(=O)Nc2ccn(C)n2)c1OC,-2.109
8,CCn1ncc(-c2cc(C(F)(F)F)nc(N3CCC(N)CC3)n2)c1C,50.19
9,CC(=O)Nc1ccc(Oc2cc(C)nc(C3CCCNC3)c2)cc1.Cl (centres undefined),31.88
10,CC(=O)N1CCCC1CCc1ccc(Cl)nn1 (centres undefined),30.13
11,CC1CC(=O)c2cc(C(=O)N3CCN(C)CC3)c(=O)[nH]c2C1 (centres undefined),4.231
12,COC(=O)c1ccccc1S(=O)(=O)NC(=O)c1cccc2c1OCCO2,-3.436
13,OCCOc1cc(F)ccc1NCc1ccc(F)c(F)c1,11.25
14,CCc1ccc(S(=O)(=O)Nc2c(C)cccc2C(=O)O)s1,52.73
15,Clc1ccccc1-c1nc(CNC2CCc3ncnn3C2)co1 (centres undefined),-41.84
16,CNC(=O)C1Cn2ccnc2C2(CCN(C(=O)NC3CCCC3)CC2)O1 (centres undefined),14.23
17,COc1cc(-n2cc(CCO)cn2)ccc1NC(C)=O,12.75
18,CCC1CCCCN1C(=O)Cn1nc(-c2ccc(C)o2)cc(N)c1=O (centres undefined),-6.265
19,COCCCN(Cc1ccncc1)c1ncc(C#N)cc1Cl,15.37
20,COCCNC(=O)c1cc2c(c3ccccc3n2C)n1C(=O)N(C)C,18.89
21,Cl.NC(CC1CCCCC1)c1ccccc1 (centres undefined),52.12
22,CN(C)[C@H]1CCN(c2nc(C(C)(C)C)nc3c2cnn3C)C1,15.83
23,CC(=O)N1CCN(c2cc(C)ncn2)CC(CO)C1 (centres undefined),21.65
24,CCCc1nnc(N2CCN(c3ccccc3Cl)CC2)o1,51.83
25,Cc1cnn(CC2CN(c3ncnc4ccccc34)CCO2)c1 (centres undefined),29.19

row,SMILES,Percent Effect [%]
1,COCC(=O)NC(c1ccccc1)c1ccc2c(c1)CCCO2 (centres undefined),34.89
2,CN(CCc1ccncc1)c1cnn(C)c(=O)c1Br,-2.68
3,Cc1csc(N2CCCN(C(=O)c3csc(C)n3)CC2)n1,20.78
4,Cc1nn(C)c(C)c1CN1CCCC1c1nccc(CN(C)C)n1 (centres undefined),-90.49
5,O=C(CNc1ccc(OCC2CCOCC2)cc1)NCc1ccco1,31.46
6,CN(C)c1nccc(NCc2cc(-c3ccco3)n[nH]2)n1,37.45
7,CN1C(=O)CCCC12CCCN(Cc1cccs1)C2.O=C(O)C(F)(F)F (centres undefined),15.82
8,CC(C)CCCNC(=O)Nc1ccc(F)c(C(N)=O)c1,-8.199
9,Cc1cc(F)ccc1N1CCC(N2C[C@@H](C)[C@@](C)(O)C2)CC1,57.75
10,O=C(c1cnccn1)N1CCC(Oc2ncccc2Cl)CC1,13.63
11,Cc1ncc2c(n1)CN(Cc1nc(-c3cccs3)no1)CC2,-6.861
12,CN(C1CCCCC1)S(=O)(=O)N1CCN(Cc2ccco2)CC1,2.513
13,COc1cccc2ncn(C(C)Cn3cccn3)c(=O)c12 (centres undefined),-18.84
14,CN(C)c1nccc(C2CN(c3cnccn3)CCO2)n1 (centres undefined),-32.07
15,CCOc1ccc(NC(=O)c2oc(CC)cc2C)cc1CO,34.25
16,CC(C)C(NC(=O)c1ccc(N2CCOCC2)nc1)c1cccs1 (centres undefined),5.892
17,CCc1nc(CN(C)C(=O)CSC)no1,7.399
18,Cc1cnn(C2CCCN(C(=O)c3ccc(O)nc3)C2)c1 (centres undefined),-59.29
19,CCc1c(O)nc(SCC(=O)N(CC)CC)n(C(C)CC)c1=O (centres undefined),4.731
20,CC(NC(=O)c1cn(CCC2CCCCC2)nn1)c1cnn(C)c1 (centres undefined),-6.193
21,CCS(=O)(=O)N1CCc2c(nc(C3CCCN3)nc2NC)C1.Cl (centres undefined),-16.35
22,COc1ccc(CNCC2CCN(c3ccccc3OC)C2)cc1O (centres undefined),59.98
23,CC(C)c1nccn1-c1nccnc1C1CCCN1Cc1cccnc1 (centres undefined),-9.727
24,CCCn1nnnc1CN(c1ccc(C)cc1)C(C)C,13.52
